The text below walks through data of the supplement of paper PMC10037445.

Assay [1] has as its system RAW-Dual. Description: NF-kB SEAP reporter activity, fold change vs agonist alone; higher = enhanced NF-kB activity. The method in brief:
(§1)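 RAW-Dual macrophages (50,000 cells/well in DMEM, 384-well plates) received 50 nL of library stock by pin tool, then a PRR agonist 1 h later, and were kept at 37 °C, 5% CO2. After 20 hours, supernatant was read for IRF by QuantiLuc luminescence and for NF-κB by QuantiBlue absorbance at 620 nm. Reporter activity is fold change over agonist-alone wells. Cytotoxic wells had IncuCyte confluency below 70% of agonist controls in both mask sets.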

The subject of assay [2] is RAW-Dual. Description: NF-kB SEAP reporter activity, fold change vs agonist alone; cytotoxicity flag (confluency mask): not cytotoxic; higher = enhanced NF-kB activity. The method in brief:
as §1

In assay [3] the test system is RAW-Dual. Description: NF-kB SEAP reporter activity, fold change vs agonist alone; cytotoxicity flag (confluency mask): cytotoxic (confluency <70% of control); higher = enhanced NF-kB activity. Summed up: as §1
Setting [4] is: library stock concentration (final ~1000-fold dilution): 10 mM, cytotoxicity flag (confluency mask): cytotoxic (confluency <70% of control), agonist: Imiquimod (TLR7) […].
The mark [5] stands for this setting: library stock concentration (final ~1000-fold dilution): 10 mM, cytotoxicity flag (confluency mask): cytotoxic (confluency <70% of control), agonist: MPLA (TLR4) […].
Setting [6] is: agonist: ODN 1826 (TLR9) 0.5 ug/mL.
Setting [7] is: agonist: Pam2CSK4 (TLR2/6) 0.1 ug/mL.
Where [8] appears, read: agonist: Pam3CSK4 (TLR2/1) 0.1 ug/mL.
[9] abbreviates: library stock concentration (final ~1000-fold dilution): 10 mM, cytotoxicity flag (confluency mask): not cytotoxic, agonist: Imiquimod (TLR7) […].
Where [10] appears, read: library stock concentration (final ~1000-fold dilution): 10 mM, cytotoxicity flag (confluency mask): not cytotoxic, agonist: MPLA (TLR4) […].
Where [11] appears, read: library stock concentration (final ~1000-fold dilution): 2 mM, cytotoxicity flag (confluency mask): not cytotoxic, agonist: Imiquimod (TLR7) […].
[12] abbreviates: library stock concentration (final ~1000-fold dilution): 2 mM, cytotoxicity flag (confluency mask): not cytotoxic, agonist: MPLA (TLR4) […].

Whole data set: some 2,900 compounds, median “NF-kB SEAP reporter activity, fold change vs agonist alone” near 0.99, cut for the highest 2% near 2.6. For the sample, the highest values were picked, then their nearest neighbours and some compounds at random.

For the compound `CCN(CC)CCCCNc1ncc2cc(-c3cc(OC)cc(OC)c3)c(NC(=O)NC(C)(C)C)nc2n1`, the “NF-kB SEAP reporter activity” value with RAW-Dual [1] (setting [4]) was found to be 2.8; in the assay on RAW-Dual [1] (setting [5]), 2.71.
As for `CNc1ncc2cc(-c3cc(NC(=O)NCCC(C)(C)C)c(F)cc3C)c(C)nc2n1` (library stock concentration (final ~1000-fold dilution): 2 mM), the “NF-kB SEAP reporter activity” value was determined as 1.42 in the assay on RAW-Dual [2] (agonist: LPS (TLR4) 0.1 ug/mL), 0.533 with RAW-Dual [2] (setting [6]), 0.218 in the assay on RAW-Dual [2] (setting [7]) and 0.28 in the assay on RAW-Dual [2] (setting [8]).
For the compound `COc1cc(OC)cc(-c2cc3cnc(N)nc3nc2NC(=O)NC(C)(C)C)c1`, the “NF-kB SEAP reporter activity” value with RAW-Dual [1] (setting [9]) turned out to be 0.989; in the assay on RAW-Dual [1] (setting [10]), 1.1.
As to `CNc1ncc2cc(-c3cc(NC(=O)NCCC(C)(C)C)c(F)cc3C)c(C)nc2n1`, the “NF-kB SEAP reporter activity” value came to 0.497 in the assay with RAW-Dual [1] (setting [11]) and 0.918 in the assay with RAW-Dual [1] (setting [12]).
For the compound `O=C(NC1(c2ccccc2)CC1)c1c(CN2CCC(N3CCCCC3)CC2)c(-c2cccc(C(F)(F)F)c2)nc2cc(Br)ccc12` (library stock concentration (final ~1000-fold dilution): 10 mM), the “NF-kB SEAP reporter activity” value with RAW-Dual [3] (agonist: LPS (TLR4) 0.1 ug/mL) came out at 2.58; in the assay on RAW-Dual [3] (setting [6]), 0.897; with RAW-Dual [3] (setting [7]), 0.896; in the assay on RAW-Dual [3] (setting [8]), 1.27.
On to `O=C(NC1(c2ccccc2)CC1)c1c(CN2CCC(N3CCCCC3)CC2)c(-c2cccc(C(F)(F)F)c2)nc2cc(Br)ccc12`, for which the “NF-kB SEAP reporter activity” value in the assay on RAW-Dual [1] (setting [4]) came out at 0.916; in the assay on RAW-Dual [1] (setting [5]), 1.03.
On to `O=C(c1cccc(Br)c1)N1CCC(N2CCCC2)CC1` (library stock concentration (final ~1000-fold dilution): 10 mM), for which the “NF-kB SEAP reporter activity” value worked out at 1.39 in the assay on RAW-Dual [2] (agonist: LPS (TLR4) 0.1 ug/mL), 0.951 with RAW-Dual [2] (setting [6]), 1.16 in the assay on RAW-Dual [2] (setting [7]) and 0.966 with RAW-Dual [2] (setting [8]).
Turning to `O=C(c1cccc(Br)c1)N1CCC(N2CCCC2)CC1`, in the assay on RAW-Dual [1] (setting [10]), the “NF-kB SEAP reporter activity” value amounted to 1.09.
On to `CN1C(=O)C(NC(=O)c2n[nH]c(Cc3ccccc3)n2)COc2ccccc21` (stereo not given) (library stock concentration (final ~1000-fold dilution): 10 mM), for which the “NF-kB SEAP reporter activity” value in the assay on RAW-Dual [2] (agonist: LPS (TLR4) 0.1 ug/mL) was found to be 1.01; in the assay on RAW-Dual [2] (setting [6]) it was 1.59; in the assay with RAW-Dual [2] (setting [7]), 1.01; with RAW-Dual [2] (setting [8]) it was 1.15.
Turning to `CN1C(=O)C(NC(=O)c2n[nH]c(Cc3ccccc3)n2)COc2ccccc21` (stereo not given), the “NF-kB SEAP reporter activity” value with RAW-Dual [1] (setting [9]) came to 1.3; in the assay with RAW-Dual [1] (setting [10]), 0.971.
As to `CN(C/C=C/C#CC(C)(C)C)Cc1cccc2ccccc12.Cl` (library stock concentration (final ~1000-fold dilution): 10 mM), the “NF-kB SEAP reporter activity” value with RAW-Dual [2] (agonist: LPS (TLR4) 0.1 ug/mL) worked out at 3.51; in the assay with RAW-Dual [2] (setting [6]), 0.849; in the assay with RAW-Dual [2] (setting [7]) it was 0.948; with RAW-Dual [2] (setting [8]), 1.3.
Taken in the same sequence, the figures for `CN(C/C=C/C#CC(C)(C)C)Cc1cccc2ccccc12` (library stock concentration (final ~1000-fold dilution): 10 mM) were 4.26, 0.849, 0.95 and 1.44.
With `CN(C/C=C/C#CC(C)(C)C)Cc1cccc2ccccc12.Cl`, the “NF-kB SEAP reporter activity” value in the assay on RAW-Dual [1] (setting [9]) turned out to be 1.56; in the assay with RAW-Dual [1] (setting [10]), 2.08.
Take `CN(C/C=C/C#CC(C)(C)C)Cc1cccc2ccccc12`: the “NF-kB SEAP reporter activity” value in the assay with RAW-Dual [1] (setting [9]) was 1.6; in the assay with RAW-Dual [1] (setting [10]) it was 2.02.
In the case of `COc1cc2c(cc1OC)CN(C(=O)/C=C/c1c(-c3ccccc3)n(C)c3ncccc13)CC2.Cl` (library stock concentration (final ~1000-fold dilution): 10 mM), the “NF-kB SEAP reporter activity” value with RAW-Dual [2] (agonist: LPS (TLR4) 0.1 ug/mL) is 1.15; with RAW-Dual [2] (setting [6]), 1.14; in the assay with RAW-Dual [2] (setting [7]), 1.15; in the assay with RAW-Dual [2] (setting [8]), 1.18.
As to `COc1cc2c(cc1OC)CN(C(=O)/C=C/c1c(-c3ccccc3)n(C)c3ncccc13)CC2.Cl`, the “NF-kB SEAP reporter activity” value with RAW-Dual [1] (setting [9]) was determined as 1; in the assay with RAW-Dual [1] (setting [10]), 1.02.
With `CNC1CN(c2ccc3c(=O)c(C(=O)O)cn(-c4nccs4)c3n2)CC1OC.Cl` (stereo not given), the results for the “NF-kB SEAP reporter activity” value with RAW-Dual [1] (setting [11]) and with RAW-Dual [1] (setting [12]) were 1.12 and 0.968, respectively.
For `CNC1CN(c2ccc3c(=O)c(C(=O)O)cn(-c4nccs4)c3n2)CC1OC.Cl` (stereo not given) (library stock concentration (final ~1000-fold dilution): 2 mM), the “NF-kB SEAP reporter activity” value with RAW-Dual [2] (agonist: LPS (TLR4) 0.1 ug/mL) came out at 1.11; in the assay with RAW-Dual [2] (setting [6]), 1.56; in the assay on RAW-Dual [2] (setting [7]), 1.32; in the assay with RAW-Dual [2] (setting [8]) it was 1.18.
As for `Br.CN(C)CCCC1(c2ccc(F)cc2)OCc2cc(C#N)ccc21` (stereo not given) (library stock concentration (final ~1000-fold dilution): 10 mM), the “NF-kB SEAP reporter activity” value with RAW-Dual [2] (agonist: LPS (TLR4) 0.1 ug/mL) came to 1.15; with RAW-Dual [2] (setting [6]) it was 0.889; in the assay on RAW-Dual [2] (setting [7]) it was 0.786; with RAW-Dual [2] (setting [8]) it was 0.857.
On to `Br.CN(C)CCCC1(c2ccc(F)cc2)OCc2cc(C#N)ccc21` (stereo not given), for which the “NF-kB SEAP reporter activity” value in the assay with RAW-Dual [1] (setting [10]) turned out to be 1.01.
On to `CCOc1cc(C(CS(C)(=O)=O)N2C(=O)c3cccc(NC(C)=O)c3C2=O)ccc1OC` (stereo not given), for which the figures for the “NF-kB SEAP reporter activity” value in the assay with RAW-Dual [1] (setting [9]) and in the assay on RAW-Dual [1] (setting [10]) were 1.12 and 1.26, respectively.
Consider `CCOc1cc(C(CS(C)(=O)=O)N2C(=O)c3cccc(NC(C)=O)c3C2=O)ccc1OC` (stereo not given) (library stock concentration (final ~1000-fold dilution): 10 mM), for which the “NF-kB SEAP reporter activity” value with RAW-Dual [2] (agonist: LPS (TLR4) 0.1 ug/mL) came to 1.59; in the assay with RAW-Dual [2] (setting [6]), 1.87; in the assay on RAW-Dual [2] (setting [7]), 1.47; in the assay on RAW-Dual [2] (setting [8]) it was 1.72.
For the compound `N=C(N)NCCCC(N)C(=O)NCC(=O)NC(CC(=O)O)C(=O)O` (stereo not given), the “NF-kB SEAP reporter activity” value worked out at 0.924 with RAW-Dual [1] (library stock concentration (final ~1000-fold dilution): 10 mM water, cytotoxicity flag (confluency mask): not cytotoxic, agonist: Imiquimod (TLR7) […]) and 1.06 with RAW-Dual [1] (library stock concentration (final ~1000-fold dilution): 10 mM water, cytotoxicity flag (confluency mask): not cytotoxic, agonist: MPLA (TLR4) […]).
As to `N=C(N)NCCCC(N)C(=O)NCC(=O)NC(CC(=O)O)C(=O)O` (stereo not given) (library stock concentration (final ~1000-fold dilution): 10 mM water), the “NF-kB SEAP reporter activity” value turned out to be 1.41 in the assay with RAW-Dual [2] (agonist: LPS (TLR4) 0.1 ug/mL), 1.14 with RAW-Dual [2] (setting [6]), 1.2 with RAW-Dual [2] (setting [7]) and 0.993 with RAW-Dual [2] (setting [8]).
The like results for `[O-][n+]1cccc(-c2nc3c(Cl)cccc3cc2C(Nc2ncnc3cccnc23)C(F)(F)F)c1` (stereo not given) (library stock concentration (final ~1000-fold dilution): 10 mM) were, in that order, 2.33, 1.3, 0.992 and 1.38.
`[O-][n+]1cccc(-c2nc3c(Cl)cccc3cc2C(Nc2ncnc3cccnc23)C(F)(F)F)c1` (stereo not given): the “NF-kB SEAP reporter activity” value was found to be 0.648 with RAW-Dual [1] (setting [9]) and 1.56 with RAW-Dual [1] (setting [10]).
On to `CC(C)=CC(C)C[C@](C)(O[C@@H]1O[C@H](CO)[C@@H](O)[C@H](O)[C@H]1O)[C@H]1CC[C@]2(C)C3CCC4C(C)(C)C(O[C@@H]5O[C@H](CO)[C@@H](O)[C@H](O)[C@H]5O[C@@H]5O[C@H](CO)[C@@H](O)[C@H](O)[C@H]5O)CC[C@]4(C)C3C[C@H](O)[C@@H]12` (stereo not given in full) (library stock concentration (final ~1000-fold dilution): 10 mM), for which the “NF-kB SEAP reporter activity” value came out at 1.18 in the assay on RAW-Dual [2] (agonist: LPS (TLR4) 0.1 ug/mL), 1.06 in the assay with RAW-Dual [2] (setting [6]), 1.04 with RAW-Dual [2] (setting [7]) and 1.04 in the assay on RAW-Dual [2] (setting [8]).
For the compound `CC(C)=CC(C)C[C@](C)(O[C@@H]1O[C@H](CO)[C@@H](O)[C@H](O)[C@H]1O)[C@H]1CC[C@]2(C)C3CCC4C(C)(C)C(O[C@@H]5O[C@H](CO)[C@@H](O)[C@H](O)[C@H]5O[C@@H]5O[C@H](CO)[C@@H](O)[C@H](O)[C@H]5O)CC[C@]4(C)C3C[C@H](O)[C@@H]12` (stereo not given in full), the “NF-kB SEAP reporter activity” value turned out to be 0.936 with RAW-Dual [1] (setting [9]) and 1.05 in the assay on RAW-Dual [1] (setting [10]).
